From PubChem BioAssay AID743366 (National Center for Advancing Translational Sciences (NCATS), 2014)

Assay: qHTS profiling of inhibitors of Plasmodium falciparum (HB3) proliferation (acoustic dispense)
Settings: P. falciparum HB3 in erythrocytes, SYBR Green, 72 h; at 49.8 µM (top of the series) unless noted

| SMILES | activity (normalised, proliferation) |
| --- | --- |
| CS[C@H]1SC[C@@H]2C(=O)N(C)[C@H](C(C)C)C(=O)OC[C@H](NC(=O)c3cnc4ccccc4n3)C(=O)N[C@H](C)C(=O)N(C)[C@@H]1C(=O)N(C)[C@H](C(C)C)C(=O)OC[C@H](NC(=O)c1cnc3ccccc3n1)C(=O)N[C@H](C)C(=O)N2C | 1.22% |
| COc1cc2nc(N3CCCN(C)CC3)nc(NC3CCN(Cc4ccccc4)CC3)c2cc1OC | -1.22% |
| CN(C(=O)OC(C)(C)C)[C@@H](Cc1ccc(O[S+](=O)([O-])c2cccc3cnccc23)cc1)C(=O)N1CCN(C(=O)OCc2ccccc2)CC1 | 2.29% |
| COc1cc(C)c2c(Oc3cccc(C(F)(F)F)c3)c(OC)cc(NCCCC(C)N)c2n1 (configuration not stated) | -2.19% |
| Nc1ccc(-c2ccc3ncc4ccc(=O)n(-c5cccc(C(F)(F)F)c5)c4c3c2)cn1 | -1.37% |
| CC(Sc1nc2ccccc2[nH]1)C(=O)NN=Cc1cc(Br)ccc1O (configuration not stated) | -0.944% [at 4.15 µM] |
| CCN(CC)Cc1cc(Nc2ccnc3cc(Cl)ccc23)ccc1O | -0.453% [at 23.2 µM] |
| OB1OCc2cc(F)ccc21 | 0.13% |
| C[C@H]1[C@@H](OC(=O)CCC(=O)O)O[C@@H]2O[C@@]3(C)CC[C@@H]4[C@H](C)CC[C@@H]1[C@@]24OO3 | -0.479% |
| CN[C@@H]1C[C@H]2O[C@@](C)([C@H]1OC)n1c3ccccc3c3c4c(c5c6ccccc6n2c5c31)C(=O)N[C@H]4O | -0.206% |
| Cn1c(=O)n(-c2ccc(C(C)(C)C#N)cc2)c2c3cc(-c4cnc5ccccc5c4)ccc3ncc21 | 1.54% |
| COC1=C2C[C@@H](C)C[C@H](OC)[C@@H](O)[C@@H](C)C=C(C)[C@H](OC(N)=O)[C@@H](OC)C=CC=C(C)C(=O)NC(=CC1=O)C2=O | -2.24% |
